# Assay outcomes deposited in PubChem BioAssay by The Scripps Research Institute Molecular Screening Center.
# Hits are enriched below; roughly 2.3% of the tested compounds scored in any of these assays.
# CHO-K1 Ca PAM: counter-screen for M1 PAMs: effect in parental CHO-K1 cells; ATP EC20, Fluo-8 calcium fluorescence; 0% at ATP EC20, 100% at ATP max; activation, % at 3 µM; hit rate 0.02% among 360,000;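 active = activation above the run cutoff, the mean activation of all test compounds plus 3 SD, cut at about 40% in these data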;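 also: peak over basal fluorescence ratio in a 140 s read after ATP addition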
# CHRM1 antagonist: human CHRM1 antagonism. P11229. CHO-K1 hM1, Fluo-8 calcium fluorescence, ACh EC80 antagonist. inhibition, % at 3 µM. hit rate 1.3% among 360,000;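 active = percent inhibition above its own plate's cutoff, namely the mean of that plate's compound wells plus 3 SD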;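 also: peak over basal fluorescence ratio during 140 s after agonist addition; 0% = ACh EC80 plus DMSO and 100% = DMSO alone without agonist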
# Target sequence (P11229 whole entry, looked up): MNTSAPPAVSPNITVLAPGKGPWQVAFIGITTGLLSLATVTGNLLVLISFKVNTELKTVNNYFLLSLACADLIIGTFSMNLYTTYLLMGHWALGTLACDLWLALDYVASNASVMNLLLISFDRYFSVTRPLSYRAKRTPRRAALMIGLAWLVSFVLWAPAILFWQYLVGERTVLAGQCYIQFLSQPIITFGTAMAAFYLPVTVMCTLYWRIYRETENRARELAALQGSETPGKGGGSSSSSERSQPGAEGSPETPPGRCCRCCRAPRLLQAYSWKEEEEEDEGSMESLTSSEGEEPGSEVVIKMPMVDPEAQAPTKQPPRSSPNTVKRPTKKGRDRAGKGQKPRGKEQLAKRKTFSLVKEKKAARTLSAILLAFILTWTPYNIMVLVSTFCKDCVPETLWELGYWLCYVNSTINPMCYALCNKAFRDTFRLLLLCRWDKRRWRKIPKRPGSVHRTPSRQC
# M1 ag parental: counter-screen for M1 agonists: effect in parental CHO-K1 cells; activation, % at 3 µM; Fluo-8 calcium fluorescence; scaled to maximal ATP response, vehicle zero; hit rate 0.48% among 360,000; AID 602248; in the data active = activation above about 15%;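 also: untransfected CHO-K1 host cells lacking M1 receptor as counterscreen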
# CHRM1 PAM: potentiates human M1 receptor response to acetylcholine. P11229. CHO-K1 hM1, Fluo-8 calcium fluorescence, ACh EC20; 0% = ACh EC20, 100% = maximal ACh. activation, % at 3 µM. hit rate 0.088% among 360,000. AID 588819; in the data active = activation above about 19%, passing the limit was not always enough
# CHO-K1 Ca antag: M1 antagonist counterscreen hit in parental CHO-K1 cells | hit rate 0.6% among 360,000 | ATP-induced calcium, Fluo-8 fluorescence | AID 602250 | inhibition, % at 3 µM;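 active = inhibition above a per-plate cutoff, the plate's mean sample inhibition plus 3 SD, cut at about 24% in these data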;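 also: 0% = DMSO plus EC80 ATP and 100% = DMSO alone without ATP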
# M1 ag: agonists of human M1 muscarinic receptor. hit rate 0.33% among 360,000. activation, % at 3 µM. P11229. CHO-K1 hM1, Fluo-8 calcium fluorescence, agonist mode; 0% DMSO, 100% acetylcholine EC100;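 active = activation above the run's mean compound activation plus 3 SD, cut at about 16% in these data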;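 also: peak over basal fluorescence ratio within a 140 s kinetic read after compound addition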
# * hit, by the source's call.
SMILES,CHO-K1 Ca PAM,CHRM1 antagonist,M1 ag parental,CHRM1 PAM,CHO-K1 Ca antag,M1 ag
CC1(C)CC[C@]2(C(=O)O)CC[C@]3(C)C(=CC[C@@H]4[C@@]5(C)CC[C@H](O[C@@H]6O[C@H](C(=O)O)[C@@H](O)[C@H](O[C@@H]7OC[C@H](O)[C@H](O)[C@H]7O)[C@H]6O)C(C)(C)[C@@H]5CC[C@]43C)[C@@H]2C1,-16.5,19.4,-0.1,-8.5,24.3*,1.6
CCOC(=O)N1CCN(CC(O)COc2ccc(OC)cc2C(C)(C)C)CC1 (stereo unspecified),15.3,-0.7,2.5,-1.2,-7.7,-11.7
O=C1CNC(=S)N1CCCc1ccccc1,5.0,-4.3,0.7,2.3,-4.0,-4.0
CCn1c2ccc(C)cc2c2nnc(SCCN3CCCCC3)nc21,-5.6,36.7*,-0.1,-20.3,-7.4,-11.3
COc1ccccc1Nc1nc(N)nc(CN2CCC(Cc3ccccc3)CC2)n1,-2.0,15.7,0.6,-14.8,1.9,-4.8
Cc1ccc(C(C)C)c2c1C(c1ccc3c(c1)OCO3)CC(=O)O2 (stereo unspecified),15.4,-0.9,8.8,-0.9,-10.6,20.6*
CCC[N+](CC#CCO)(CC#Cc1ccccc1)CCC,18.2,-18.2,1.4,12.3,-4.9,-6.3
Cc1ccc(Oc2ccc(OCC(=O)Nc3ccncc3)cc2)cc1,-0.2,40.3*,11.2,-20.9,20.5,1.5
CCN1C(=O)[C@H]2[C@@H](c3ccc(-c4ccc(F)cc4)cc3)N[C@@](C)(C(=O)OC)[C@H]2C1=O,11.3,2.9,0.3,-0.6,-9.7,-7.8
O=C1C(=O)N(CCCc2ccccc2)c2ccccc21,13.3,-13.6,0.4,6.3,-4.2,18.3*
CCCCCn1c(=S)[nH]c2cc(C(=O)N3CCN(C(=O)OCC)CC3)ccc2c1=O,11.1,-0.8,1.8,-2.7,-3.2,-9.8
COCCc1ccc(OC2(C)CCN(Cc3ccc(OC)c4ccccc34)C2)cc1 (stereo unspecified),6.4,9.5,0.3,-5.8,-8.8,-5.9
CN1/C(=C\C=N\O)C(C)(C)c2ccccc21,2.9,-1.6,0.4,5.3,-3.2,-5.6
CCCc1nnc(NC(=O)CSc2nc3ccccc3[nH]2)s1,-13.8,-7.9,-0.5,-3.4,30.5*,-3.1
COc1ccc(C=NCCc2ccc(OC)c(OC)c2)cc1OC,19.4,-8.2,0.2,8.2,-10.2,5.3
N#Cc1c(SCC(=O)Nc2nncs2)sc2c(O)cc(=O)[nH]c12,20.1,5.4,0.9,-0.8,0.4,-6.0
O=C(NCCc1ccccc1)C1CCC(CNS(=O)(=O)c2cccs2)CC1 (stereo unspecified),16.8,-8.7,0.8,16.3,-9.5,-6.3
CC(=O)Nc1ccccc1NC(=O)c1ccc(C)c(C)c1,9.3,-7.9,2.1,6.6,-14.9,-3.7
CCOC(=O)CN1C(=O)N[C@@H](c2cccc(F)c2)C(C(C)=O)=C1C,13.5,-1.6,0.6,4.0,-12.5,-2.7
Cc1cc(C(=O)NCC(=O)OCC(=O)NCCc2ccccc2)ccc1[N+](=O)[O-],-18.1,5.8,-1.0,2.9,52.6*,-1.4
COc1ccc(-c2csc(NC(=O)c3ccccc3NS(=O)(=O)c3ccc(F)c(F)c3)n2)cc1,-14.5,43.5*,15.2*,-16.0,22.9,1.5
O=C(c1ccccc1Oc1ccc([N+](=O)[O-])cc1)N1CCOCC1,-12.1,-5.4,0.2,8.8,24.5*,-3.8
CCc1nnc(NC(=O)CSc2ccc(-c3nc4ccccc4[nH]3)cn2)s1,-1.3,-5.5,5.8,-5.7,-10.3,-5.6
O=C(CSc1nnc2n1CCCN2)c1ccc([N+](=O)[O-])cc1,3.0,-9.3,18.7*,8.1,8.8,-5.2
CCN(CC)CCNC(=O)c1ccc(NC(=O)c2cccc(S(=O)(=O)N(C)C3CCCCC3)c2)cc1,10.5,99.8*,0.3,-29.7,-15.2,-8.5
CC(NCC(O)COc1ccc(Br)cc1)c1ccccc1 (stereo unspecified),4.4,74.7*,6.3,-3.3,-5.4,0.6
O=C(NC(NC(=S)Nc1ccc(Cl)cc1)C(Cl)(Cl)Cl)c1ccco1 (stereo unspecified),7.0,6.7,8.2,-8.3,3.5,-1.2
COc1ccccc1C(CNC(=O)c1cccc(S(=O)(=O)N2CCCc3ccccc32)c1)N(C)C (stereo unspecified),-10.1,100.6*,1.4,-31.4,-2.9,-8.6
